Laboratory results as given in PubChem BioAssay (Tox21).
Results filed as inconclusive are left out. Active and inactive are the calls of the source. Calls come from the whole dose curve; as a rule, active = well fitted cell-killing curve with a large enough effect in the repeat runs; inconclusive = weak or mixed curves, or effect the other way; inactive = no such curve, though single readings can be large or run the other way.

Test: qHTS assay to identify small molecule agonists of the vitamin D receptor (VDR) signaling pathway - cell viability counter screen (AID 743224); note: nearly all actives have a fitted effect of over 50% in size
Details: VDR-bla HEK293T viability, CellTiter-Glo luminescence, 16 h; series mostly up to 62.6 µM
Procedure, shortened: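 Here cell health was gauged by luminescent ATP detection (CellTiter-Glo, 30 min RT) in VDR-bla cells that had been incubated with test compounds for 16 h at 37C and 5% CO2.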
% is set by controls: 0 for no effect and ±100 for the full control effect.

Structure (SMILES)	outcome	activity change, negative = cytotoxicity
C[Si]1(C)N[Si](C)(C)N[Si](C)(C)N1	inactive	–
Nc1ccc(S(=O)(=O)Nc2ccccn2)cc1	inactive	–
OC[C@@H](O)[C@H](O)[C@@H](O)[C@@H](O)CO	inactive	–
CCCCCC(=O)OCC	inactive	–
Cc1cc(C)cc([N+](=O)[O-])c1	inactive	–
FC(F)(F)/C(=N\OCC1OCCO1)c1ccc(Cl)cc1	inactive	–
C=CCOc1c(Br)cc(Br)cc1Br	inactive	–
CC(C)=CC(C)(C)C	inactive	–
CC(=O)N1CCN(c2ccc(O)cc2)CC1	inactive	–
O=C1OC(=O)c2cc(Oc3ccc4c(c3)C(=O)OC4=O)ccc21	inactive	–
NS(=O)(=O)c1cc2c(cc1Cl)NC(C(Cl)Cl)NS2(=O)=O (configuration not stated)	inactive	–
CC(C)CCC(=O)CCC(C)C	inactive	–
CNC(=O)NC	inactive	–
OCCCCCCCl	inactive	–
C=CCOc1cc(Cl)ccc1C(=O)NCCN(CC)CC	inactive	–
CCCCCCCCCCCCC1CO1 (configuration not stated)	inactive	–
CCOC(=O)CCCCCCCCC(=O)OCC	inactive	–
CCOC(=O)OCC/C(SC(=O)OCC)=C(\C)N(C=O)Cc1cnc(C)nc1N	inactive	–
C=CCCCCCCCCCCC	–	-9.89% [at 5.95 µM] (inactive)

Structure (SMILES)	outcome	activity change, negative = cytotoxicity
CC(=O)Nc1ncc([N+](=O)[O-])s1	inactive	–
Cc1c(C(C)C)c(=O)n(-c2ccccc2)n1C	inactive	–
Cc1ccc2c(c1)c1c3n2CCNC3CCC1 (configuration not stated)	inactive	–
Nc1ccc(C(=O)OCC(O)CO)cc1 (configuration not stated)	inactive	–
CC(=O)OC(C)c1ccccc1 (configuration not stated)	inactive	–
FC(F)(F)c1ccc(Cl)cc1Cl	inactive	–
Nc1cc(Cl)cc(S(=O)(=O)O)c1O	inactive	–
CCCCCCCCCCC	inactive	–
CCOC(=O)CCc1ccccc1	inactive	–
CN=C(NC#N)NCCSCc1csc(N=C(N)N)n1	inactive	–
CCOc1ccc(NC(=O)OC(C)C)cc1OCC	inactive	–
Cc1ccc(S(=O)(=O)NC(=O)NC2CCCCCCC2)cc1	inactive	–
NC(Cc1c[nH]c2ccccc12)C(=O)O (configuration not stated)	inactive	–
CCCCC/C=C/CC(=O)OC	inactive	–
CCN1CN(CC)CN(CC)C1	inactive	–
NCCc1ccn[nH]1	inactive	–
C=C(C)[C@@H]1CC[C@@H](C)C[C@@H]1O	inactive	–
Cc1nc(C)nc(N2C[C@@H](C)N(c3ccnc([C@@H](C)O)n3)[C@@H](C)C2)n1	inactive	–
